Source: PubChem BioAssay (several laboratories)
Only a selection was taken, and hits are over-represented in it overall.
GIRK2 activator = Activates human GIRK2-containing potassium channels; P48051; HEK293 GIRK2/NPY4 cells, thallium flux fluorescence; activation (% efficacy), % for hits at 37.5 µM; 34,000 tested, under 10 active; AID 1259324;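 active means primary screen hit, no activity in plain HEK293 cells, and in GIRK2-only cells above 5% efficacy rising with concentration; inactive means the rest, including fluorescent compounds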;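 further: efficacy is normalized control-subtracted fluorescence 15 s after thallium addition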
AMPAR-TARP mod = modulates AMPAR-stargazin complexes. 40,000 compounds, 3.5% hits. HEK293 GluA2+stargazin, membrane potential dye (FDSS), glutamate EC50; hits were called plate by plate, in both directions. calls only at 30 µM. AID 1259245;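 active means any of four per-well response measures lying three or more SD from its plate-wide compound average, in either direction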
Target sequence (O88602 whole entry, looked up): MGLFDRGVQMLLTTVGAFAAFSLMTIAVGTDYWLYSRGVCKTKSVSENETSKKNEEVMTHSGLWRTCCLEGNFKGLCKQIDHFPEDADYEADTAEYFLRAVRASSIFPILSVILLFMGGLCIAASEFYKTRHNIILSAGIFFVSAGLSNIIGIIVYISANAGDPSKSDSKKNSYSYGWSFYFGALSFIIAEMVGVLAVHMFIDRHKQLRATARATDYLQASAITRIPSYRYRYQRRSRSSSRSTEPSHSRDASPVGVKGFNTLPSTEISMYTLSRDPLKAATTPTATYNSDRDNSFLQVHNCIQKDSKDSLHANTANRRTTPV
Target sequence (P19491 whole entry, looked up): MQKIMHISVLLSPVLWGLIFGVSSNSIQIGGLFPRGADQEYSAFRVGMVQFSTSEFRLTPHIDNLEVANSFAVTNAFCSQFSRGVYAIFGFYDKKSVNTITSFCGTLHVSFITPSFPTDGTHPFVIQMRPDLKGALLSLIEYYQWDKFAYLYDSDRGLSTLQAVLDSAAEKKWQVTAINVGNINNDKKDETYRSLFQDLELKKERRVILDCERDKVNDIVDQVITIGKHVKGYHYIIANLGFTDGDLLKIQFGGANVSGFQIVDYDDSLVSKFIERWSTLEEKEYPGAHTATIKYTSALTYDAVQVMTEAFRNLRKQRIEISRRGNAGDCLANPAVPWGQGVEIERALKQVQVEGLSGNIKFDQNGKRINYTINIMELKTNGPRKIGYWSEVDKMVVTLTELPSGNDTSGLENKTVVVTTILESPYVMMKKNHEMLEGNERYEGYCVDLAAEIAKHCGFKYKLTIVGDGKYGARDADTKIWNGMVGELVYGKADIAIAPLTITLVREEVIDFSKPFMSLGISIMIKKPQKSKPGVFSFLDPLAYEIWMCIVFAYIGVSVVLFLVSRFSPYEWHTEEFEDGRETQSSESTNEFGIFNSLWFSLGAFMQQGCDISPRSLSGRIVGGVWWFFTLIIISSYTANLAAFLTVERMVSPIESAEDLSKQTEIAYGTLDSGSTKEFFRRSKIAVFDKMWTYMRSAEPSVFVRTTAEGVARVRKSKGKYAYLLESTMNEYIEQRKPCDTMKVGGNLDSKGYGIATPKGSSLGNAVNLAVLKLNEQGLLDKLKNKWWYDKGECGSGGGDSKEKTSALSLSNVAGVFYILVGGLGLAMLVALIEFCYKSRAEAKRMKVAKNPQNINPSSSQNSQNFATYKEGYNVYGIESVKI
An asterisk follows results filed as active; i = inactive; / = no result given; + = active, no number; [ ] = dose if it differs, or a comment.

SMILES	GIRK2 activator	AMPAR-TARP mod
O=C(Nc1ccc(F)cc1F)c1ccc(=O)n(Cc2ccc(C(F)(F)F)cc2)c1	i	+
CCCN1C(=O)/C(=C/c2ccc(N3CCCC3)cc2)NC1=S	/	+
NC(=O)c1ccccc1NC(=O)CCCn1nc(-c2ccc(Cl)cc2)ccc1=O	i	i
CCOc1ccc(C(=O)Nc2cc3c4c(c2)CCC(=O)N4CCC3)cc1	i	i
CCn1nnc2c(N3CCN(C(=O)CC4CCCC4)CC3)ncnc21	i	i
O=C(CS(=O)(=O)Cc1ccccc1)N1CCN(c2nc3c(Cl)cccc3s2)CC1	i	+
O=C(Nc1cccc(Cl)c1)N1CCC2(CC1)NC(=O)N(Cc1ccccc1)C2=O	i	+
COC(=O)c1scc(-c2ccc(C)cc2)c1S(=O)(=O)Nc1ccc(OC)c(OC)c1	i	i
c1ccc(CSc2cc(N3CCOCC3)ncn2)cc1	i	i
CCn1c(SCc2nc(-c3ccccc3Cl)no2)nc2ccccc2c1=O	/	i
COc1ccc(F)cc1S(=O)(=O)Nc1ccc(-c2ccc(=O)n(C)n2)cc1	i	i
COc1ccc(Cl)cc1NC(=O)Nc1ccc(CN2CCN(C)CC2)cc1	14%*[75 µM]	i
O=C(c1cc2ccccc2oc1=O)N1CCC(c2nnc(-c3ccc(F)cc3)o2)CC1	i	i
O=C(Nc1c2c(nn1-c1ccc(F)cc1)CS(=O)(=O)C2)C(=O)NC1CCCCCC1	i	i
Cc1cccc2sc(NC(=O)C(=O)NCc3ccccn3)nc12	/	i
CCN1CCN(c2nc3c(c(=O)[nH]c(=O)n3C)n2CCCOc2ccccc2)CC1	/	+
CC(C)(C)c1cc(NC(=O)C2COCC(=O)N2Cc2ccccc2)on1 (stereo not drawn)	i	+
CCOc1ccc(S(=O)(=O)NCC2CCN(C3CCCC3)CC2)cc1C	i	+
Cc1cccc(Nc2ccc(N3CCN(C(=O)Cc4c[nH]c5ccccc45)CC3)nn2)n1	i	+
O=C(COc1ccc2ccccc2c1)Nc1ccc(N2CCCCC2=O)cc1	i	i
O=C(NCCCn1nc(-c2ccc(Cl)cc2)ccc1=O)Nc1cc(F)ccc1F	i	i
CCOc1ccc(S(=O)(=O)NCCN2CCOC(c3ccccc3)C2)cc1C (stereo not drawn)	i	/
O=C(CSc1nc(=O)n(CCO)c2c1CCC2)Nc1ccc(F)c([N+](=O)[O-])c1	i	+
COC(=O)Nc1ccc(S(=O)(=O)N2CCCC(C(=O)Nc3ccc4c(c3)OCO4)C2)cc1 (stereo not drawn)	/	i
CC(=O)N1CCc2c(sc(NC(=O)c3cc(C)no3)c2C#N)C1	i	i
SMILES	GIRK2 activator	AMPAR-TARP mod
Cc1nc(NC(=O)c2cccc(Br)c2)sc1C	i	+
O=C(Nc1ccccc1Br)c1n[nH]nc1Nc1cccc(Cl)c1	i	i
O=C(Cc1csc(-n2cccc2)n1)N1CCN(c2cccc(C(F)(F)F)c2)CC1	i	i
COc1cccc2cc(C(=O)NCC3(O)CCc4ccccc43)oc12 (stereo not drawn)	i	/
O=C(c1ccccc1F)N1CCC(Cn2cccn2)CC1	i	i
Cc1ccc(C(=O)N2CCN(c3nc(C)cc(N4CCCCC4)n3)CC2)cc1	/	i
COc1ccccc1-n1ccn(Cc2nc(-c3ccc(Cl)cc3)no2)c(=O)c1=O	i	i
COc1cc(/C=C2\Oc3cc(OC(C)=O)ccc3C2=O)cc(OC)c1OC	/	i
CCn1c(C2CC(=O)N(Cc3ccccc3)C2)nc2ccccc21 (stereo not drawn)	/	i
COc1ccc(OC)c2c1sc(=NC(=O)c1cc(C)no1)n2C	i	i
CCOCCn1c(-n2nc(C)cc2C)nc2c1c(=O)n(Cc1cccc(C)c1)c(=O)n2C	i	+
CSc1nn(CC(=O)Nc2c(C)cccc2C)c(N)c1S(C)(=O)=O	i	+
O=C(c1ccc(Cl)cc1)N1CCN(c2cc(-c3cccnc3)[nH]n2)CC1	i	/
COc1ccccc1CCNC(=O)C(=O)Nc1ccccc1SC	i	i
Cn1cccc1CN(C(=O)c1ccco1)C1CC1	i	/
O=C(c1cccs1)N1CCN(c2cc(N3CCCC3)ncn2)CC1	i	+
Cc1ccc(CN2CCN(c3nc(C)cc(C)c3C#N)CC2)c(C)c1	/	i
COC(=O)CSc1ccnc2c1c(=O)n(C)c(=O)n2C	i	+
CN(C)S(=O)(=O)N1CCC(COCc2ccc(Cl)cc2)CC1	i	+
CC(C(=O)NCCc1cccs1)n1nnc2ccccc2c1=O (stereo not drawn)	i	i
